Where “and” joins values, the source holds several entries; their conditions need not be identical. Identical values can stand only once. Results filed as inconclusive are left out. A call without a number means that no potency is given here. The source holds several records for some structures; these can differ, active in one and inactive in another. Calls of active or inactive are those of the source. Unless noted, calls come from the whole dose curve; as a rule, active = well fitted curve in the direction sought with a large enough effect in the repeat runs; inconclusive = weak or mixed curves; inactive = no such curve, though single readings can be large; an effect the other way counts as inactive or inconclusive.
What was measured:
[1] = qHTS assay to identify aromatase inhibitors - cell viability counter screen (AID 743084);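 note: cells stimulated with testosterone during compound exposure; nearly all actives have a fitted effect of over 55% in size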; note: potency is the fitted concentration of half-maximal effect
[2] = molecular target: Aryl hydrocarbon receptor (Homo sapiens) (UniProt P35869); assay: qHTS assay to identify small molecule that activate the aryl hydrocarbon receptor (AhR) signaling pathway (AID 743085); note: nearly all actives have a fitted effect of over 15% in size; note: potency is the fitted concentration of half-maximal effect;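 for activation: HG2L7.5c1 human HepG2 liver cells with stably integrated DRE-driven firefly reporter; series mostly up to about 70 µM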
Sequence of Aryl hydrocarbon receptor (Homo sapiens) (P35869 whole entry, looked up): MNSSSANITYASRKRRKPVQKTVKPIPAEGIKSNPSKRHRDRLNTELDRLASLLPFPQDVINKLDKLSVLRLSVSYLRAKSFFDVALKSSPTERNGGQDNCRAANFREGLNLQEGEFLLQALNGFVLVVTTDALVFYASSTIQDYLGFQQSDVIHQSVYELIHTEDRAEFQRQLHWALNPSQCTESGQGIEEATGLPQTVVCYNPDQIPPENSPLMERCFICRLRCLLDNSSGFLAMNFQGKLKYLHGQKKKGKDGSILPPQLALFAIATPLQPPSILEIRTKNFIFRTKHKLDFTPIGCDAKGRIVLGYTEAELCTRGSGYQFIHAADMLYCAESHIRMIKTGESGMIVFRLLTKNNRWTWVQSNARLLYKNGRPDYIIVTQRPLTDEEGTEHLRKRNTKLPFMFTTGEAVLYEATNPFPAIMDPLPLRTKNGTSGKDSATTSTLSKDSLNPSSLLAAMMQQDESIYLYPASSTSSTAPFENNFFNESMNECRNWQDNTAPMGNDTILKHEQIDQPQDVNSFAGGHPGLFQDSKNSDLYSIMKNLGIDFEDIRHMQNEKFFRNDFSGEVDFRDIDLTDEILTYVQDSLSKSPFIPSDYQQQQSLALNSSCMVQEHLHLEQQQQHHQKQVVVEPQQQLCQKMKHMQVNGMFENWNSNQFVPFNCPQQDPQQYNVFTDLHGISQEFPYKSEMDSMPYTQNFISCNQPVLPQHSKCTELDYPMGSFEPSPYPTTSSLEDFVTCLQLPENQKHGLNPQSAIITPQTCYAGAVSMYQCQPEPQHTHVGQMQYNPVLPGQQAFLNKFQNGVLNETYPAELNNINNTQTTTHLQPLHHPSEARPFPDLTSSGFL
Outline: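 24 h compound exposure, 37C, HepG2-derived HG2L7.5c1 cells with DRE-responsive luciferase. Readouts: fluorescence viability, then luminescence at room temperature after 30 min.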

[3] = qHTS assay to identify small molecule that activate the aryl hydrocarbon receptor (AhR) signaling pathway - cell viability counter screen (AID 743086); note: nearly all actives have a fitted effect of over 45% in size; note: potency is the fitted concentration of half-maximal effect
Outline: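 Cytotoxicity counter screen: CellTiter-Fluor signal (30 min, 37 C) in 4000 HepG2 cells/well carrying the DRE-luciferase reporter, following 24 h compound exposure at 37 C.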

[4] = molecular target: Peroxisome proliferator-activated receptor gamma (Homo sapiens) (UniProt P37231); assay: qHTS assay to identify small molecule agonists of the peroxisome proliferator-activated receptor gamma (PPARg) signaling pathway (AID 743094; active = well fitted activation curve with a large enough effect in the signal ratio in the repeat runs, not every such curve was filed as active; the % refers to the signal ratio; note: potency is the fitted concentration of half-maximal effect)
Sequence of Peroxisome proliferator-activated receptor gamma (Homo sapiens) (P37231 whole entry, looked up): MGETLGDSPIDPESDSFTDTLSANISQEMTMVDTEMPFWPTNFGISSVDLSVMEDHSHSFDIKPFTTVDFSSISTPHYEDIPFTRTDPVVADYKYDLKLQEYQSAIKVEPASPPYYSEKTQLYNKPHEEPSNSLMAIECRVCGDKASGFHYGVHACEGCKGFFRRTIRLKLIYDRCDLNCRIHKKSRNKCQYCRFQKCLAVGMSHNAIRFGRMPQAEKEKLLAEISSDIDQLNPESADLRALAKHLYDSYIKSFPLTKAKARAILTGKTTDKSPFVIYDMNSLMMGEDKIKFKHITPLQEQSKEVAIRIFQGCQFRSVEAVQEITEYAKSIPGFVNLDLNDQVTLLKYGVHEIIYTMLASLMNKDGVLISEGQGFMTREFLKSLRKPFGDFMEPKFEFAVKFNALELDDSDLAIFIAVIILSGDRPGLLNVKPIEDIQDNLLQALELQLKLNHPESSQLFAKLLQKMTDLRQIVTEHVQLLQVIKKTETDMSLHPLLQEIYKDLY
Outline: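 Cell-based bla reporter, HEK293H background, PPARg-driven UAS. Pre-incubation 5 h, 37C, 5% CO2. Compound 17 h, 37C. Substrate 1 h RT; fluorescence.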

[5] = molecular target: Peroxisome proliferator-activated receptor gamma (Homo sapiens) (UniProt P37231); assay: qHTS assay to identify small molecule antagonists of the peroxisome proliferator-activated receptor gamma (PPARg) signaling pathway (AID 743191; calls by dose curve; note: nearly all actives have a fitted effect of over 30% in size; note: potency is the fitted concentration of half-maximal effect)
Outline: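 Beta-lactamase reporter under UAS control in HEK293H PPARg-bla cells; compound treatment 17 h at 37C. Read-out: fluorescence intensity after 1 h room-temperature incubation with LiveBLAzer B/G FRET substrate.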

[6] = qHTS assay to identify small molecule antagonists of the peroxisome proliferator-activated receptor gamma (PPARg) signaling pathway - cell viability counter screen (AID 743194); note: nearly all actives have a fitted effect of over 55% in size; note: potency is the fitted concentration of half-maximal effect
Outline: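 Viability was measured as CellTiter-Glo luminescence in GeneBLAzer PPARg UAS-bla HEK293H cells. These cells had been exposed 17 h at 37 C to compounds together with rosiglitazone at 50 nM final, with the beta-lactamase readout taken in the same wells.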

[7] = qHTS assay for small molecule agonists of the antioxidant response element (ARE) signaling pathway (AID 743202; active = well fitted activation curve with a large enough effect in the signal ratio in the repeat runs, not every such curve was filed as active; the % refers to the signal ratio; note: potency is the fitted concentration of half-maximal effect)
Outline: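 Beta-lactamase reporter activity, read as fluorescence intensity, reflects ARE/Nrf2 pathway induction in HepG2 cells after 16 h compound exposure at 37 C; substrate loading was 2 h at room temperature.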

[8] = qHTS assay for small molecule agonists of the antioxidant response element (ARE) signaling pathway - cell viability counter screen (AID 743203; calls by dose curve; note: nearly all actives have a fitted effect of over 55% in size; note: potency is the fitted concentration of half-maximal effect)
Outline: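 Measured in the same wells as the beta-lactamase ARE reporter, this read-out is CellTiter-Glo luminescence from HepG2 ARE-bla cells given compounds for 16 hrs.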

[9] = qHTS assay for small molecule activators of the heat shock response signaling pathway - cell viability counter screen (AID 743209); note: nearly all actives have a fitted effect of over 50% in size; note: potency is the fitted concentration of half-maximal effect
Outline: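 Same-well multiplex: after 2.5 h room-temperature incubation with LiveBLAzer B/G substrate and fluorescence reading, CellTiter-Glo reagent was added to HSE-bla HeLa cells that had received compound for 5 h at 37 C; luminescence read after 30 min.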

[10] = qHTS assay to identify small molecule agonists of the peroxisome proliferator-activated receptor delta (PPARd) signaling pathway - cell viability counter screen (AID 743211); note: nearly all actives have a fitted effect of over 55% in size; note: potency is the fitted concentration of half-maximal effect
Outline: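 Luminescent ATP viability assay (CellTiter-Glo, 30 min RT) in UAS-bla HEK293H cells carrying the PPAR delta reporter construct, 3000 cells/well, after a 17 h compound treatment at 37 C.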

[11] = qHTS assay to identify small molecule antagonists of the peroxisome proliferator-activated receptor delta (PPARd) signaling pathway - cell viability counter screen (AID 743213); note: nearly all actives have a fitted effect of over 50% in size; note: potency is the fitted concentration of half-maximal effect
Outline: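 Luminescence from CellTiter-Glo, added after the bla read and incubated 30 min at room temperature, gives viability of HEK293H PPARd-bla cells exposed to compounds for 17 h at 37 C with 300 nM L165041.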

[12] = qHTS assay to identify small molecule agonists of the farnesoid-X-receptor (FXR) signaling pathway - cell viability counter screen (AID 743218); note: nearly all actives have a fitted effect of over 45% in size; note: potency is the fitted concentration of half-maximal effect
Outline: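 Readout: CellTiter-Glo luminescence, 30 min RT, multiplexed after the FXR-bla FRET reading. HEK 293T FXR-UAS-bla cells received compound 5 h post-plating and were incubated 16 h at 37 C.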

[13] = qHTS assay to identify small molecule antagonists of the farnesoid-X-receptor (FXR) signaling pathway - cell viability counter screen (AID 743221; active = well fitted cell-killing curve with a large enough effect in the repeat runs, not every such curve was filed as active; note: nearly all actives have a fitted effect of over 50% in size; note: potency is the fitted concentration of half-maximal effect)
Outline: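 In GeneBLAzer FXR-UAS-bla HEK 293T cells stimulated with 50 uM chenodeoxycholic acid (final), compounds acted for 16 h at 37 C. Viability was assessed afterwards by CellTiter-Glo luminescence.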

[14] = molecular target: Peroxisome proliferator-activated receptor delta (Homo sapiens) (UniProt Q03181); assay: qHTS assay to identify small molecule antagonists of the peroxisome proliferator-activated receptor delta (PPARd) signaling pathway (AID 743215; active = well fitted inhibition curve with a large enough effect in the signal ratio in the repeat runs, not every such curve was filed as active; the % refers to the signal ratio;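 note: cells stimulated with agonist L165041 at 300 nM final during compound exposure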; note: potency is the fitted concentration of half-maximal effect)
Sequence of Peroxisome proliferator-activated receptor delta (Homo sapiens) (Q03181 whole entry, looked up): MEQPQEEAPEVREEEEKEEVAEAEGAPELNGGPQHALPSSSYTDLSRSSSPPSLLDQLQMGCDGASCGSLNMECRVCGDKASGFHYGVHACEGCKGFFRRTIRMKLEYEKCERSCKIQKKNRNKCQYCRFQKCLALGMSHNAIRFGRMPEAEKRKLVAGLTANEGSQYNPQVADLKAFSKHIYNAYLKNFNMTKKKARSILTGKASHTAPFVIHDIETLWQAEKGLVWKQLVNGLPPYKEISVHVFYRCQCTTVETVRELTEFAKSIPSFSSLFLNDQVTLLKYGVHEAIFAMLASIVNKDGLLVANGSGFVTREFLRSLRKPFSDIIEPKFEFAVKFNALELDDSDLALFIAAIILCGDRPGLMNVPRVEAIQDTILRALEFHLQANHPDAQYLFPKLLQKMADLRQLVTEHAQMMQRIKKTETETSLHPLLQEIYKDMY
Outline: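 Fluorescence from cleaved LiveBLAzer B/G FRET substrate (2 h, room temperature) reports PPARd-driven beta-lactamase in HEK293H UAS-bla cells. Cells had been treated 17 h at 37 C with compound plus 300 nM final L165041.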

[15] = molecular target: Bile acid receptor (Homo sapiens) (UniProt Q96RI1); assay: qHTS assay to identify small molecule agonists of the farnesoid-X-receptor (FXR) signaling pathway (AID 743220; active = well fitted activation curve with a large enough effect in the signal ratio in the repeat runs, not every such curve was filed as active; the % refers to the signal ratio)
Sequence of Bile acid receptor (Homo sapiens) (Q96RI1 whole entry, looked up): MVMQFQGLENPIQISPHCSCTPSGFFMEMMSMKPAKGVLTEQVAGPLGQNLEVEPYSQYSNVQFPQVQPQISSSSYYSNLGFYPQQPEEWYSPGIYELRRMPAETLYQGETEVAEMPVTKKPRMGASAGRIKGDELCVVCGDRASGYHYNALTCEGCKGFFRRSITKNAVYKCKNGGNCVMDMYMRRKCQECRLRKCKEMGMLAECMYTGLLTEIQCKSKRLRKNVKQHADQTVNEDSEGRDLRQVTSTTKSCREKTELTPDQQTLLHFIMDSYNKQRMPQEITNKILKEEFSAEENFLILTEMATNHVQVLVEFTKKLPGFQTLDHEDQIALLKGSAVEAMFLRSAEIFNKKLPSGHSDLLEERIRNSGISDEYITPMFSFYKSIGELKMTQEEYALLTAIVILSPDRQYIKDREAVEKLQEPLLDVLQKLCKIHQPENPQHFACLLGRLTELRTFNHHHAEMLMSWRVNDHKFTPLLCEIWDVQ
Outline: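 FXR-UAS-bla HEK 293T cells carrying a UAS-driven beta-lactamase reporter were plated for 5 h at 37C/5% CO2, then exposed to DMSO-dissolved Tox21 10K compounds for 16 h at 37C. A LiveBLAzer B/G FRET substrate was loaded for 2 h at room temperature before fluorescence reading.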

[16] = molecular target: Vitamin D3 receptor (Homo sapiens) (UniProt P11473); assay: qHTS assay to identify small molecule antagonists of the vitamin D receptor (VDR) signaling pathway (AID 743223; active = well fitted inhibition curve with a large enough effect in the signal ratio in the repeat runs, not every such curve was filed as active; the % refers to the signal ratio; note: potency is the fitted concentration of half-maximal effect)
Sequence of Vitamin D3 receptor (Homo sapiens) (P11473 whole entry, looked up): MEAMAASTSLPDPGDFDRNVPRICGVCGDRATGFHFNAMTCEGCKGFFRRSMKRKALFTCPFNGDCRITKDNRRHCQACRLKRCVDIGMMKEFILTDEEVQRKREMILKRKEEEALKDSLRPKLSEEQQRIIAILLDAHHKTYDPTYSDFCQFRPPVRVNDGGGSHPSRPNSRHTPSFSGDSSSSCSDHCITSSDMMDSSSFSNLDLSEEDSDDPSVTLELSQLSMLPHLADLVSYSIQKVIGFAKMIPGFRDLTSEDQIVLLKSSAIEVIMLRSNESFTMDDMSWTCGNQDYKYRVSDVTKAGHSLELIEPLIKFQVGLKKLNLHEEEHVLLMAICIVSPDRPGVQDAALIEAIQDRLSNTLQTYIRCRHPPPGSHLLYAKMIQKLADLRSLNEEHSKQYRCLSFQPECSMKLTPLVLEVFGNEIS
Outline: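 Agonist 1alpha,25-dihydroxyvitamin D3 (3 nM in well) was added with each compound to VDR-bla cells preincubated 4 h. Cells stood 16 h at 37C, then FRET substrate 2 h at room temperature; fluorescence intensity recorded.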

[17] = molecular target: Peroxisome proliferator-activated receptor delta (Homo sapiens) (UniProt Q03181); assay: qHTS assay to identify small molecule agonists of the peroxisome proliferator-activated receptor delta (PPARd) signaling pathway (AID 743212; calls by dose curve;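 note: HEK293H cells with PPARd UAS beta-lactamase reporter GeneBLAzer system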)
Outline: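 Steps: seed PPARd-bla HEK293H cells; incubate 5 h, 37 C, 5% CO2; add compounds in DMSO; incubate, 37 C; add LiveBLAzer B/G FRET substrate; hold 2 h at room temperature; measure fluorescence.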

[18] = molecular target: Bile acid receptor (Homo sapiens) (UniProt Q96RI1); assay: qHTS assay to identify small molecule antagonists of the farnesoid-X-receptor (FXR) signaling pathway (AID 743217; active = well fitted inhibition curve with a large enough effect in the signal ratio in the repeat runs, not every such curve was filed as active; the % refers to the signal ratio)
Outline: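 FRET fluorescence after 2 h room-temperature LiveBLAzer loading gives the readout. Prior step: FXR-bla HEK 293T cells, seeded and incubated 5 h, received test compounds plus 50 uM final CDCA for 16 h at 37 °C.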

[19] = qHTS assay for small molecule activators of the heat shock response signaling pathway (AID 743210; active = well fitted activation curve with a large enough effect in the signal ratio in the repeat runs, with a control signal flat, not every such curve was filed as active; the % refers to the signal ratio;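 note: HeLa cells with beta-lactamase reporter driven by heat shock elements; series mostly up to about 63 µM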)
Outline: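 Fluorescence from a cleaved B/G FRET substrate (2.5 h, room temp) reports HSE-driven beta-lactamase in HeLa cells treated 5 h at 37 C with DMSO-dissolved compounds.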

| Structure (SMILES) | Potency [1] | Potency [2] | Potency [3] | Potency [4] | Potency [5] | Potency [6] | Potency [7] | Potency [8] | Potency [9] | Potency [10] | Potency [11] | Potency [12] | Potency [13] | Potency [14] | outcome [15] | Potency [16] | Potency [17] | Potency [18] | outcome [19] |
| --- | --- | --- | --- | --- | --- | --- | --- | --- | --- | --- | --- | --- | --- | --- | --- | --- | --- | --- | --- |
| O=C1O[C@H]([C@@H](O)CO)C(O)=C1O | inactive | inactive | inactive | inactive | inactive | inactive | inactive | inactive | inactive | inactive | inactive | inactive | inactive |  |  |  |  |  |  |
| CCCCCCCCCCCCCCCC[N+](C)(C)Cc1ccccc1 | 26.6 µM (active) and 49.4 µM (active) | inactive | 29.8 µM (active) | inactive |  | 25.3 µM (active) and 17.7 µM (active) and 33.5 µM (active) |  | 63.1 µM (active) and 49.4 µM (active) and 29.8 µM (active) | 50.5 µM (active) and 44.4 µM (active) and 23.7 µM (active) | 31.9 µM (active) and 8.86 µM (active) and 18.8 µM (active) | 22.6 µM (active) and 9.94 µM (active) and 13.3 µM (active) | 25.3 µM (active) and 22.3 µM (active) and 13.3 µM (active) | 63.6 µM (active) and 25 µM (active) and 16.8 µM (active) | inactive | inactive | 63.6 µM (active) and 49.8 µM (active) |  |  |  |
| COc1ccc(CN(CCN(C)C)c2ccccn2)cc1 | inactive | inactive | inactive |  |  | inactive | inactive | inactive | inactive | inactive | inactive | inactive | inactive |  |  |  | inactive |  |  |
| CCN(Cc1c(F)cccc1Cl)c1c([N+](=O)[O-])cc(C(F)(F)F)cc1[N+](=O)[O-] | inactive | inactive | inactive |  |  | inactive | inactive | inactive | inactive | 17.4 µM (active) | 17.4 µM (active) | 19.5 µM (active) | 21.9 µM (active) |  | inactive | inactive |  |  |  |
| O=C1c2c(O)cccc2Cc2cccc(O)c21 | inactive | inactive | inactive | inactive |  | inactive |  | inactive | inactive | inactive | inactive | inactive | inactive |  | inactive |  |  | inactive |  |
| C=C1CC[C@H](O)C/C1=C\C=C1/CCC[C@]2(C)[C@@H]([C@H](C)CCCC(C)C)CC[C@@H]12 | inactive | inactive | inactive |  | 54.4 µM (active) | 61.1 µM (active) | 21.5 µM (active) |  | 48.5 µM (active) |  | 43.2 µM (active) | 48.5 µM (active) | 48.5 µM (active) |  | inactive |  |  |  |  |
| Cc1cc(=O)oc2cc(O)ccc12 | inactive | inactive | inactive | 49 µM (active) |  | inactive |  | inactive | inactive | inactive | inactive | inactive | inactive |  |  |  |  |  |  |
| Cc1c(C(=O)O)c(O)cc2c1C(=O)c1c(O)c([C@@H]3O[C@H](CO)[C@@H](O)[C@H](O)[C@H]3O)c(O)c(O)c1C2=O | 29.8 µM (active) and 13.3 µM (active) and 24.3 µM (active) | inactive | 26.6 µM (active) and 21.7 µM (active) | inactive | inactive | inactive |  | inactive | inactive | inactive | inactive | inactive | inactive | inactive | inactive | inactive |  | inactive |  |
| C=C(C)C(=O)OCC(C)O (centres undefined) | inactive | inactive | inactive |  |  | inactive | inactive | inactive | inactive | inactive | inactive | inactive | inactive | inactive |  | inactive |  |  |  |
| CCN(CC)C(=O)c1cccc(C)c1 | inactive | inactive and 60.5 µM (active) | inactive | inactive |  | inactive | inactive | inactive | inactive | inactive | inactive | inactive | inactive |  | inactive | inactive | inactive | inactive |  |
| CN1CCC[C@H]1c1cccnc1 | inactive | inactive | inactive | inactive | inactive | inactive | inactive | inactive | inactive | inactive | inactive | inactive | inactive |  |  | inactive |  |  |  |
| CN(C)C(=S)SC(=S)N(C)C | 3.35 µM (active) and 994 nM (active) and 486 nM (active) | inactive | 1.57 µM (active) and 1.09 µM (active) |  | inactive | inactive |  |  |  | 710 nM (active) and 389 nM (active) and 1.33 µM (active) | 3.99 µM (active) and 549 nM (active) and 944 nM (active) | 502 nM (active) and 2.45 µM (active) and 1.68 µM (active) | 564 nM (active) and 1.68 µM (active) | 596 nM (active) |  | 27.5 µM (active) |  |  |  |
| COc1ccc2c(c1)c(CC(=O)O)c(C)n2C(=O)c1ccc(Cl)cc1 | inactive | inactive | inactive |  |  | inactive | inactive | inactive | inactive | inactive | inactive | inactive | inactive |  |  |  |  |  | inactive |

— PubChem BioAssay (Tox21)
